Read-out in experiment [1]: Monocyte Chemoattractant Protein-1 (MCP1), CCL2 (gene 6347)
Description: BSK_SAg_MCP1: BioMAP Diversity Plus: SAg Assay for Monocyte Chemoattractant Protein-1 (MCP1) Biomarker Activity (AID 2283090). The settings on record: primary human HUVEC with PBMC; actives raise or lower the signal. The method, boiled down:
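MCP-1 levels in the endothelial–PBMC SAg co-culture were quantified by ELISA at 24 h post-dosing; both increases and decreases versus DMSO scored. Cytotoxicity monitored by SRB total protein in parallel cultures.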

Read-out in experiment [2]: E-selectin (Homo sapiens) (UniProt P16581)
Description: BSK_SAg_Eselectin: BioMAP Diversity Plus: SAg Assay for Eselectin Biomarker Activity (AID 2283091). The following applies: primary human HUVEC with PBMC; actives raise or lower the signal. An outline of the steps: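 Endpoint values derive from bidirectional fitting relative to DMSO, using ELISA-measured E-selectin in a human vascular co-culture (umbilical vein endothelium plus PBMC) sampled 24 h after dosing.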

Read-out in experiment [3]: Monokine induced gamma interferon (MIG), CXCL9 (gene 4283)
Description: BSK_SAg_MIG: BioMAP Diversity Plus: SAg Assay for Monokine induced gamma interferon (MIG) Biomarker Activity (AID 2283092). The following applies: primary human HUVEC with PBMC; actives raise or lower the signal. The method, boiled down: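 ELISA readout of MIG/CXCL9; primary human umbilical vein endothelial cells co-cultured with peripheral blood mononuclear cells; 24 h post-dose; gain/loss fit vs DMSO baseline.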

Read-out in experiment [4]: Interleukin-8 (IL8), CXCL8 (gene 3576)
Description: BSK_SAg_IL8: BioMAP Diversity Plus: SAg Assay for Interleukin-8 (IL8) Biomarker Activity (AID 2283094). The following applies: primary human HUVEC with PBMC; actives raise or lower the signal. The method, boiled down: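 Human umbilical vein endothelial cells co-cultured with peripheral blood mononuclear cells; IL-8 measured by ELISA 24 h after chemical dosing. Bidirectional concentration-response fitting used DMSO as negative control and activity baseline.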

Experiment [5] is described as follows: BSK_SAg_Proliferation: Cell Proliferation Assessment in the BioMAP Diversity Plus: SAg Assay (AID 2283095).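 Further: relative cell number as total protein by SRB absorbance in sub-confluent culture.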 The settings on record: primary human HUVEC with PBMC. The method, boiled down:
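Human umbilical vein endothelial cells co-cultured with peripheral blood mononuclear cells; total protein measured by sulforhodamine B staining (0.1% SRB after 10% TCA fixation), absorbance at 560 nm, at 96 h. Bidirectional fit against DMSO baseline.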

Experiment [6] is described as follows: BSK_SAg_SRB: Viability Assessment in the BioMAP Diversity Plus: SAg Assay (AID 2283096).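 Further: cells read one day after compound addition; hits may be either gain or loss of signal compared with DMSO.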 The settings on record: primary human HUVEC with PBMC. An outline of the steps:
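Total protein by sulforhodamine B staining, 24 h after dosing, in HUVEC–PBMC co-culture; DMSO-referenced bidirectional fitting.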

Experiment [7] in a line: BSK_SAg_PBMCCytotoxicity: PBMC Cytotoxicity Assessment in the BioMAP Diversity Plus: SAg Assay (AID 2283093).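 Further: PBMC viability measured as Alamar Blue reduction fluorescence at 546/580 nm; fitted both ways against DMSO so a hit may be loss or gain of signal.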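 On AC50: PBMC superantigen activated with SEB plus TSST-1 one hour after compound addition.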 The following applies: primary human HUVEC with PBMC. An outline of the steps:
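Compound added to 75,000 PBMC/well for 1 h; SEB and TSST-1 then added at 20 ng/mL final each; 90 h incubation; Alamar Blue 6 h; read 546/580 nm ex/em. Activity fitted bidirectionally relative to DMSO baseline.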

Experiment [8] concerns the target human CYP19A1, CYP19A1 (gene 1588) (UniProt P11511). Description: NVS_ADME_hCYP19A1: NovaScreen (NVS) CYP450-related Enzyme Activity (ADME) Assay for human CYP19A1 (AID 2283098; active means hit-call score of the fitted dose curve at least 0.9, where 1 is the maximum;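 on AC50: potency for inhibitors seen as loss of fluorescent enzyme signal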). An outline of the steps: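 Biochem, cell-free; recombinant enzyme + specific substrate; fluorescence intensity at 0.5 h post-dose; 10 uM duplicate primary, conc. series for actives; acetonitrile = negative control/baseline; positive and negative controls on every plate.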

The target of experiment [9] is human CYP2A6, CYP2A6 (gene 1548) (UniProt P11509). Description: NVS_ADME_hCYP2A6: NovaScreen (NVS) CYP450-related Enzyme Activity (ADME) Assay for human CYP2A6 (AID 2283099; active means hit-call score of the fitted dose curve at least 0.9, where 1 is the maximum). Here is the method: NVS_ADME_hCYP2A6 is a biochemical, single-readout assay that uses extracted gene-proteins from insect cells in a cell-free assay. Measurements were taken 0.5 hour after chemical dosing in a 96-well plate.NVS_ADME_hCYP2A6 is one of one assay component(s) measured or calculated from the NVS_ADME_hCYP2A6 assay. It is designed to make measurements of enzyme activity, a form of enzyme reporter, as detected with fluorescence intensity signals by Fluorescence technology.Data from the assay component NVS_ADME_hCYP2A6 was analyzed into 1 assay endpoint. This assay endpoint, NVS_ADME_hCYP2A6, was analyzed in the positive analysis fitting direction relative to Acetonitrile as the negative control and baseline of activity. Using a type of enzyme reporter, loss-of-signal activity can be used to understand changes in the enzymatic activity as they relate to the gene CYP2A6. Furthermore, this assay endpoint can be referred to as a primary readout, because this assay has produced multiple assay endpoints where this one serves a enzymatic activity function. To generalize the intended target to other relatable targets, this assay endpoint is annotated to the cyp intended target family, where the subfamily is xenobiotic metabolism.
Binding assays used specific radioligands (tritiated, iodinated) with non-radioactive competitive displacement ligands in agonist or antagonist protocols (as indicated) and various reference compounds and inhibitors to titrate specific binding to receptors and transporters. Most enzyme assays (CYPs, kinases, phosphatases, proteases, HDACs) used recombinant protein and specific substrates (fluorescence mostly, some colorimetric and radioactive) and inhibitors, followed by a biochemical separation of substrate and product. All assays for the biochemical HTS were initially run in duplicate at a single concentration (10 uM for CYP450 assays and 25 uM for all others). Assay-chemical combinations meeting a pre-defined threshold (e.g., 30% inhibition and other criteria defined below) were then run in singleton concentration-response format with maximum concentration of 20 uM for CYPs and 50 uM for all others. Each assay was run with positive and negative controls, and concurrent controls on every plate. The follow-up (secondary) screen tested active chemical-pairs in concentration series, as well as a few additional assays not tested in the primary screen, some selected negative inactives, and several cases re-run in the concentration series for confirmatory purposes.

Experiment [10] deals with human CYP1A1, CYP1A1 (gene 1543) (UniProt P04798). Description: NVS_ADME_hCYP1A1: NovaScreen (NVS) CYP450-related Enzyme Activity (ADME) Assay for human CYP1A1 (AID 2283100; active means hit-call score of the fitted dose curve at least 0.9, where 1 is the maximum). The method, boiled down:
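Inhibition of recombinant CYP1A1 turnover was assessed fluorometrically in a biochemical format 1 h after compound exposure. Testing began at 10 uM in duplicate and progressed to concentration series reaching 20 uM, with on-plate positive and negative controls.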

The record followed here is PubChem BioAssay (EPA / NIEHS).

Inconclusive results are not listed. Activity calls are given as the source filed them. How the source made its calls, unless noted: active means hit-call score of the fitted dose curve at least 0.9, where 1 is the maximum; inactive means score below 0.9.

Sequence of E-selectin (Homo sapiens) (P16581 whole entry, looked up): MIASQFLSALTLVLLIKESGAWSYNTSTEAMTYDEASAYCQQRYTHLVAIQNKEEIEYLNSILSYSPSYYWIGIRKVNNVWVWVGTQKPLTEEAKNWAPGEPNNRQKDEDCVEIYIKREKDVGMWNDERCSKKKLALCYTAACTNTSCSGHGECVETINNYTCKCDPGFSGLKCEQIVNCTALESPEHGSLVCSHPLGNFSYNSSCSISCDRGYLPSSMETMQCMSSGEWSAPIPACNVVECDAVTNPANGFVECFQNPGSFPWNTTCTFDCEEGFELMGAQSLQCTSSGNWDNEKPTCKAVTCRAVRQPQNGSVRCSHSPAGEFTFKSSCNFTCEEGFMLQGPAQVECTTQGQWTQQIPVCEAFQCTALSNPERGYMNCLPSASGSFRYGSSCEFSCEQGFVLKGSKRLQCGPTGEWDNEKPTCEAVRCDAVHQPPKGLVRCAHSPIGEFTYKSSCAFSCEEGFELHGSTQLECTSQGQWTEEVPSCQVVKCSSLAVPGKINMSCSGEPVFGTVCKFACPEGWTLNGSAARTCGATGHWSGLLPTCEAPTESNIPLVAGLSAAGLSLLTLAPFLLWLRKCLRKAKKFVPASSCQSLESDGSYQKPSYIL
Sequence of human CYP2A6, CYP2A6 (gene 1548) (P11509 whole entry, looked up): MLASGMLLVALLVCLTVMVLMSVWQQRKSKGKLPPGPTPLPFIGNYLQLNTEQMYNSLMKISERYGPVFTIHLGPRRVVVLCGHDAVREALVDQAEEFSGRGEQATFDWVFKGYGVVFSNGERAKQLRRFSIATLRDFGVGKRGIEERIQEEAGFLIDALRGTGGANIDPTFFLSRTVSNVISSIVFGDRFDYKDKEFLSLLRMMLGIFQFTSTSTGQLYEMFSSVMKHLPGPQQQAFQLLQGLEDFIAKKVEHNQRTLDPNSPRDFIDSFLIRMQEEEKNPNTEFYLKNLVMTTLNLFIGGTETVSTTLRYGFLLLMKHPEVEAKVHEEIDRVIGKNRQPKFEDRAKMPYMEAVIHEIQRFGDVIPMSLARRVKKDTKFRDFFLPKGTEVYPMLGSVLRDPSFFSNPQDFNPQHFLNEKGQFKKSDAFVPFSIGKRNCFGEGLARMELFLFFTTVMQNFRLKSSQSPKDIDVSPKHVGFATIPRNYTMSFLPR
Sequence of human CYP19A1, CYP19A1 (gene 1588) (P11511 whole entry, looked up): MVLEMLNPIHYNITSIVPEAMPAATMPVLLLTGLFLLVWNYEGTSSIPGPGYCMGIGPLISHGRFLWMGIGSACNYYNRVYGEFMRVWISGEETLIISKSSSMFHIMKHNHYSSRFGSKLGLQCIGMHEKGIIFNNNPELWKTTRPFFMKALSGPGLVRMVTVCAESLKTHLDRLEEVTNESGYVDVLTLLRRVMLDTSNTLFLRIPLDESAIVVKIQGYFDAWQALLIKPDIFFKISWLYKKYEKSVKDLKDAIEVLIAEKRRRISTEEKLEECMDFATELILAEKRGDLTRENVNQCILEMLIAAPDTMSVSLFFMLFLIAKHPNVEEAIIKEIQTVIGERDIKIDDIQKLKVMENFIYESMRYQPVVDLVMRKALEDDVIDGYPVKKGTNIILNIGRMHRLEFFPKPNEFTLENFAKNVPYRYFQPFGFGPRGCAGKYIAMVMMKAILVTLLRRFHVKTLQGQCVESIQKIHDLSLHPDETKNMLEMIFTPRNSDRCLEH
Sequence of human CYP1A1, CYP1A1 (gene 1543) (P04798 whole entry, looked up): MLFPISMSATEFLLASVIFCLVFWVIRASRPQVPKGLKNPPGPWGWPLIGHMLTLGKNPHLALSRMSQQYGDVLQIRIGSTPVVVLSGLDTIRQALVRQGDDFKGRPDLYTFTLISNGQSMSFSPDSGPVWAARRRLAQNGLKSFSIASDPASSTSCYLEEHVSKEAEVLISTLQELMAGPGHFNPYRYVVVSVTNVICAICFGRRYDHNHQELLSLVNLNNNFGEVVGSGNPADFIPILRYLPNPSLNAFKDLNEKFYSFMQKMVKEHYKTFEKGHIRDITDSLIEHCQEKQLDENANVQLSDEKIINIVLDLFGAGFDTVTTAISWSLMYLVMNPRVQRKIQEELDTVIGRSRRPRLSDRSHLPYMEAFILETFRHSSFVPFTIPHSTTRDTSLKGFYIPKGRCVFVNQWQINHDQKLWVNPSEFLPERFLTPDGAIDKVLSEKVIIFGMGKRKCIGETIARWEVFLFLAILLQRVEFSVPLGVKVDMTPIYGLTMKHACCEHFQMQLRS

With `CSc1nnc(C(C)(C)C)c(=O)n1N`, the outcome in experiment [1], in experiment [2], in experiment [3], in experiment [4], in experiment [5] and in experiment [6] was inactive.

For orientation: AC50 means the midpoint of the concentration-response curve, whichever way the signal moves. On to `CCc1cccc(CC)c1N(COC)C(=O)CCl`, for which the AC50 in experiment [1] is 29.4 µM (active); in experiment [2], 14.2 µM (active); in [5], 23.6 µM (active); in [6] it was 20 µM (active). Besides, the outcome in experiment [3], in [7] and in experiment [4] was inactive.

Consider `CCOP(=S)(Oc1cnc(C(C)(C)C)nc1)OC(C)C` (stereo unspecified), for which the AC50 in experiment [1] was 30.7 µM (active); in experiment [2], 31.4 µM (active); in experiment [3] it was 33.3 µM (active); in [4], 30.3 µM (active); in experiment [5] it was 36.6 µM (active); in experiment [6] it was 34.3 µM (active).

As to `CC(C)N(C(=O)SCC(Cl)=C(Cl)Cl)C(C)C`, the AC50 in experiment [1] was 31.3 µM (active); in [2], 31.8 µM (active); in experiment [3] it was 36.7 µM (active); in experiment [4] it was 31 µM (active); in experiment [5] it was 38 µM (active); in experiment [6], 31.5 µM (active).

Take `CCCSP(=O)(OCC)SCCC`: the outcome in [1], in experiment [2], in experiment [3], in [4], in [5] and in [6] was inactive. The call in experiment [8] was inactive.

As for `FC(F)C(F)(F)OCC(Cn1cncn1)c1ccc(Cl)cc1Cl` (stereo unspecified), the result in [1], in experiment [3], in [4] and in experiment [9] was inactive. The AC50 in experiment [2] was 25.7 µM (active); in experiment [5], 23 µM (active); in experiment [6], 20 µM (active); in experiment [8], 2.15 µM (active).

For the compound `CC[C@H](C)[C@H]1O[C@]2(C=C[C@@H]1C)C[C@@H]1C[C@@H](C/C=C(\C)[C@@H](O[C@H]3C[C@H](OC)[C@@H](O[C@H]4C[C@H](OC)[C@@H](NC)[C@H](C)O4)[C@H](C)O3)[C@@H](C)/C=C/C=C3\CO[C@@H]4[C@H](O)C(C)=C[C@@H](C(=O)O1)[C@]34O)O2`, the AC50 in [1] is 3.38 µM (active); in experiment [2], 4.95 µM (active); in experiment [3], 8.62 µM (active); in experiment [4], 2.16 µM (active); in [5] it was 1.69 µM (active); in [6] it was 5.06 µM (active). Besides, the compound was called inactive in experiment [8].

Turning to `CON=C(C(=O)OC)c1ccccc1CON=C(C)c1cccc(C(F)(F)F)c1`, the AC50 in [1] is 4.09 µM (active); in experiment [2] it was 2.08 µM (active); in [3] it was 8.87 µM (active); in experiment [7], 1.59 µM (active); in experiment [4], 3.2 µM (active); in experiment [5], 3.9 µM (active). Besides, the AC50 in experiment [6] is 3.82 µM (active).

Regarding `CN(C)C(=O)Nc1cccc(C(F)(F)F)c1`, the result in [1], in experiment [2], in experiment [3], in experiment [4], in experiment [5] and in [6] was inactive.

As for `CNC(=O)Oc1cccc2c1OC(C)(C)O2`, the result in experiment [1], in [3], in experiment [4] and in experiment [6] was inactive. Also, the AC50 in [2] is 15 µM (active); in experiment [5], 20 µM (active).

As to `CN(C)NC(=O)CCC(=O)O`, the result in experiment [2], in experiment [3], in [7], in experiment [4], in [5] and in [6] was inactive.

Take `CCCOCC(=Nc1ccc(Cl)cc1C(F)(F)F)n1ccnc1`: the AC50 in [1] was 26 µM (active); in experiment [2], 11.6 µM (active); in experiment [3], 32.4 µM (active); in experiment [7], 31 µM (active); in experiment [4], 15.9 µM (active); in experiment [5], 24.5 µM (active). Further, the AC50 in [6] was 27.9 µM (active); in experiment [8] it was 0.999 µM (active); in [10], 4.18 µM (active). Also, the result in experiment [9] was inactive.

Turning to `Nc1c(Cl)cc([N+](=O)[O-])cc1Cl`, the outcome in experiment [1], in experiment [3], in experiment [4], in experiment [5] and in experiment [6] was inactive. The AC50 is 10.1 µM (active) in experiment [2] and 2.05 µM (active) in [9].

As for `CCCCOC(=O)[C@@H](C)Oc1ccc(Oc2ccc(C#N)cc2F)cc1`, the result in [2], in experiment [3], in experiment [7], in experiment [4], in experiment [5] and in [6] was inactive.

Consider `CCc1cccc(C)c1N(C(=O)CCl)C(C)COC` (stereo unspecified), for which the result in experiment [1], in [2], in experiment [3], in experiment [7], in [4] and in experiment [5] was inactive. The result in [6] and in experiment [8] was inactive.

On to `CCC(=O)Nc1ccc(Cl)c(Cl)c1`, for which the result in [2], in experiment [3], in experiment [7], in [4], in experiment [5] and in experiment [6] was inactive.

For the compound `CC(=NC#N)N(C)Cc1ccc(Cl)nc1`, the outcome in [1], in experiment [2], in experiment [3], in experiment [7], in experiment [4] and in [5] was inactive. The result in experiment [6] was inactive.
